Experimental data: PubChem BioAssay AID1961 (Sanford-Burnham Center for Chemical Genomics, 2009)
Several values for one entry are separate records, joined by “and”; a condition that tells them apart may be missing. Equal entries are not always repeated. About 140 (0.048%) of roughly 290,000 compounds were called active.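 Rule for the calls: active = activation above 40% with more than 50 cells counted in the well; inconclusive = wells holding fewer than 50 cells, flagged as toxic or sparse; inactive = the rest.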 Only a selection was taken, and actives are over-represented in it overall.

What was measured:
[1] = GPR55 agonists via beta-arrestin recruitment, primary screen, imaging, U2OS cells, beta-arrestin-GFP redistribution (AID 1961); details: measured here: cytotoxicity, cells analyzed, at 10 µM;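 note: U2OS osteosarcoma cells stably expressing GPR55 and beta-arrestin-GFP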;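 for activation: plate controls were DMSO negative control for no effect and LPI positive control for full effect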
[2] = biological target: G-protein coupled receptor 55 (Homo sapiens) (UniProt Q9Y2T6); assay: as above; details: at 10 µM, stronger effect = higher value
Sequence of G-protein coupled receptor 55 (Homo sapiens) (Q9Y2T6 whole entry, looked up): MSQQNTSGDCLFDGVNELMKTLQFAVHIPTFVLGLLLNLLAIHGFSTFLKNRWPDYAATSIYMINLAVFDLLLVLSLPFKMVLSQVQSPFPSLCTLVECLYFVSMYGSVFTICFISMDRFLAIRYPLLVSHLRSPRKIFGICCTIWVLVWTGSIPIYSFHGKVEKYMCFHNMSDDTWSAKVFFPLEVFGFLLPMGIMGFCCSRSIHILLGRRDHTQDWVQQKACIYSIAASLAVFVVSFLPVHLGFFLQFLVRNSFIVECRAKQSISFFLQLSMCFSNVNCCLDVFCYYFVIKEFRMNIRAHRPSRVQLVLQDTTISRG

Row | SMILES | cell count [1] | activation [2]
1 | CCCCN(CCCC)CC(O)COc1ccccc1Br (stereo not drawn) | 385 cells | -0.2% (inactive)
2 | COc1ccc(Nc2nc(Cl)c(C=O)s2)cc1 | 273 cells | 0.2% (inactive)
3 | O=C(Nc1ccc2c(c1)C(=O)OC2)c1ccc(F)cc1F | 353 cells | -0.2% (inactive)
4 | CC1CCC(C(C)C)C(OC(=O)Cn2c(-c3ccc(Br)cc3)[n+](C)c3ccccc32)C1 (stereo not drawn) | 411 cells and 208 cells | 103% (active) and 106% (active)
5 | COc1ccc2cc(CCNC(=O)C3CCCC3)c(=O)[nH]c2c1 | 307 cells | -0.1% (inactive)
6 | CN(C)c1ccc(C(=O)/C=C/c2ccccc2)cc1 | 254 cells | -0.3% (inactive)
7 | Nc1cc(-c2ccccc2)n2c(n1)nc1ccccc12 | 331 cells | 0.3% (inactive)
8 | CCCc1nnc2n1N=C(c1ccc(-c3cc(Cl)ccc3Cl)o1)CS2 | 356 cells | 142% (active)
9 | COc1ccc(CN2C(=O)c3cccc4cccc(c34)C2=O)cc1 | 353 cells | -0.1% (inactive)
10 | O=C(O)c1cccc(CSc2nnc(-c3ccc(Cl)cc3)o2)c1 | 424 cells | 0.2% (inactive)
11 | CSc1ccccc1OCc1cc(C(=O)N2CCc3sccc3C2)no1 | 327 cells | -0.2% (inactive)
12 | CCOc1ccc2nc(SCC(=O)N3CCCCCC3)c(C#N)cc2c1 | 334 cells | -0.1% (inactive)
13 | O=C(CSc1nnc(CNc2ccc(F)cc2)n1CC1CCCO1)N1CCOCC1 (stereo not drawn) | 336 cells | 0.2% (inactive)
14 | CCOc1ccc(OCCOCCN2CCOCC2)cc1 | 322 cells | -0.1% (inactive)
15 | COc1ccccc1N1CCN(C2CCN(C(=O)COc3ccccc3)CC2)CC1 | 401 cells | -0.1% (inactive)
16 | CCCCc1ccc(C2C(C#N)=C(N)SC(N)=C2C#N)s1 | 340 cells | 0.2% (inactive)
17 | CCOc1ccc(NC(=O)C2CC(=O)N(c3cc(C)cc(C)c3)C2)cc1 (stereo not drawn) | 314 cells | -0.1% (inactive)
18 | O=C(Cc1ccccc1)Nc1ccc(NC(=O)c2ccco2)cc1 | 367 cells | 0.2% (inactive)
19 | Cc1ccc(SC[C@H](Cc2ccccc2)N2CCN(CCc3ccccc3)CCC2=O)cc1 | 347 cells | -0.1% (inactive)
20 | COc1ccc(Nc2ncc3c(n2)CC(c2ccccc2)CC3=O)cc1 (stereo not drawn) | 306 cells | -0.1% (inactive)
21 | CCc1nn(CC(=O)NCCc2ccc(Cl)cc2)c(=O)c2cccn12 | 343 cells | 0% (inactive)

Row | SMILES | cell count [1] | activation [2]
22 | CCOC(=O)CSc1nc2c([nH]c3ccccc32)c(=O)n1C | 345 cells | -0.1% (inactive)
23 | O=[N+]([O-])c1ccc(N/N=C/c2sc(N3CCOCC3)nc2-c2ccccc2)c(S(=O)(=O)Nc2ccc(Cl)cc2)c1 | 392 cells | 18% (inactive)
24 | CCn1nc(C)c(CN2CCC(C(=O)Nc3cccc(-c4cccc(Cl)c4)c3)CC2)c1C | 372 cells | 0% (inactive)
25 | COc1ccc2nc(C)cc(SCC(=O)N/N=C/c3ccco3)c2c1 | 330 cells | 0.2% (inactive)
26 | COc1ccc(OC)c(C2=Nn3c(nnc3-c3cccc(OC(C)C)c3)SC2)c1 | 301 cells | -0.2% (inactive)
27 | CC(C)(C)C1=CC(=O)C(=O)C(C(C)(C)C)=C1 | 346 cells | 138% (active)
28 | Cc1ccccc1OCc1n(CC(=O)OC2CC(C)CCC2C(C)C)c2ccccc2[n+]1C (stereo not drawn) | 276 cells and 236 cells | 68% (active)
29 | CC1CCC(C(C)C)C(OC(=O)Cn2c(-c3ccccc3)[n+](C)c3ccccc32)C1 (stereo not drawn) | 252 cells and 322 cells | -0.3% (inactive)
30 | CN(C)c1ccc(/C=C/C(=O)c2ccccc2O)cc1 | 238 cells | 0.1% (inactive)
31 | Cc1cccc2cc3c(N)c(C(=O)N4CCc5ccccc54)sc3nc12 | 347 cells | 44.1% (active)
32 | CC1=NNC(=O)/C1=C\c1cn(-c2ccccc2)nc1-c1ccc(F)cc1 | 406 cells | 2.4% (inactive)
33 | Cc1ccc(CNC(=O)CCS(=O)(=O)c2ccc3c(c2)NC(=O)CO3)cc1 | 376 cells | -0.2% (inactive)
34 | COc1cc2c3nnc(-c4ccc(F)cc4)c-3cn(Cc3ccc(F)cc3)c2cc1OC | 348 cells | 16.9% (inactive)
35 | C=CCSc1nnc2n(CCc3ccccc3)c(=O)c3c4c(sc3n12)COC(C)(C)C4 | 369 cells | -0.1% (inactive)
36 | CCCCCCCCCCOC(=O)Cn1c(COc2ccccc2C)[n+](C)c2ccccc21 | 386 cells | 17.1% (inactive)
37 | S=C(NCCc1ccccc1)N1CCN(C2CCCCC2)CC1 | 462 cells | -0.1% (inactive)
38 | CCCN1C(=O)/C(=C2/C=Cc3ccccc3N2CC)SC1=S | 237 cells | -0.4% (inactive)
39 | COc1cc2c3nnc(-c4ccccc4)c-3cn(Cc3ccc(F)cc3)c2cc1OC | 393 cells | 1.3% (inactive)
40 | Cc1nc2ccc(NC(=O)CCC3CCCC3)cc2s1 | 329 cells | -0.1% (inactive)
41 | CCOc1ccc(/C=N/NC(=O)C(C)N(c2ccc(OC)cc2)S(C)(=O)=O)cc1OCC (stereo not drawn) | 265 cells | 0.6% (inactive)
42 | COc1ccc(CN2CCNC(=O)C2CC(=O)NC2CCC2)c(OC)c1 (stereo not drawn) | 341 cells | -0.1% (inactive)

Row | SMILES | cell count [1] | activation [2]
43 | CCOc1ccc2nc(Cl)sc2c1 | 247 cells | -0.1% (inactive)
44 | O=C(N/N=C/c1ccccc1F)c1cccc(NC(=O)c2ccccc2Cl)c1 | 329 cells | -0.2% (inactive)
45 | c1ccc(-c2cnn3c(-c4ccccc4)c(-c4ccccc4)nc3n2)cc1 | 310 cells | 42.5% (active)
46 | COc1cc2c3nnc(-c4ccc(F)cc4)c-3cn(Cc3ccccc3F)c2cc1OC | 274 cells | 76.7% (active)
47 | COc1ccc(-c2cc(C(F)(F)F)nc(SCC(=O)Nc3ccc4c(c3)OCO4)n2)cc1 | 399 cells | -0.2% (inactive)
48 | CCCc1cc(=O)n2[nH]c(C)c(-c3ccc(OC)cc3)c2n1 | 417 cells | -0.1% (inactive)
49 | CCOc1cccc(-c2nnc3n2N=C(c2cc(OC)ccc2OC)CS3)c1 | 276 cells | 100% (active)
50 | CC(=O)NC1(C(F)(F)F)C(=O)N(Cc2ccccc2)C2=C1C(=O)CC(C)(C)C2 (stereo not drawn) | 419 cells | 0.2% (inactive)
51 | N#Cc1c2n(c(=S)n(-c3ccc(F)cc3)c1=O)CCCCC2 | 250 cells | -0.3% (inactive)
52 | Cc1nn(C)c(C)c1CNC(=O)c1cc2n(n1)C(C(F)(F)F)CC(c1cccs1)N2 (stereo not drawn) | 389 cells | 0.1% (inactive)
53 | COc1ccc(CN2C(=O)c3ccccc3C2=O)cc1 | 379 cells | 0.6% (inactive)
54 | CCOC(=O)CCS(=O)(=O)c1nc(-c2ccccc2)cc(C(F)(F)F)n1 | 310 cells | 14.3% (inactive)
55 | Cc1nnnn1/C(=C\c1ccccc1)C(=O)OCC(=O)NC(C)(C)C | 301 cells | -0.3% (inactive)
56 | COc1cc(/C=C/c2cc(OC(C)=O)c3ccccc3n2)c(OC(C)=O)c([N+](=O)[O-])c1 | 366 cells | 0.2% (inactive)
57 | CCOc1ccc(C=NCC(O)c2ccccc2)cc1 (stereo not drawn) | 365 cells | -0.1% (inactive)
58 | COc1cccc(C2/C(=C(\O)c3ccc4c(c3)OCCO4)C(=O)C(=O)N2CC2CCCO2)c1 (stereo not drawn) | 382 cells | 0.2% (inactive)
59 | CC1CCC(C(C)C)C(OC(=O)Cn2c(-c3ccc(F)cc3)[n+](C)c3ccccc32)C1 (stereo not drawn) | 272 cells | 0.6% (inactive)
60 | COc1ccc(CNC(=O)CN(C(=O)c2csnn2)c2ccccc2F)cc1 | 338 cells | -0.1% (inactive)
61 | Cc1sc2nc(CSc3nc4ccccc4c(=O)n3CCCN3CCOCC3)[nH]c(=O)c2c1C | 341 cells | -0.1% (inactive)
62 | Cc1cccc(OCc2n(CC(=O)OC3CC(C)CCC3C(C)C)c3ccccc3[n+]2C)c1 (stereo not drawn) | 339 cells | 81.2% (active)
63 | COc1ccccc1C(=O)NC(=S)/C=C1/N(C)c2ccccc2C1(C)C | 278 cells | 91% (active)

Row | SMILES | cell count [1] | activation [2]
64 | Cn1c(=O)c(=O)n(C)c2cc(S(=O)(=O)N3CCN(c4ccccc4F)CC3)ccc21 | 328 cells | -0.1% (inactive)
65 | O=C(NCc1ccccc1F)C1CCCN(C(=O)NC2CCCCC2)C1 (stereo not drawn) | 299 cells | -0.1% (inactive)
66 | Cc1nc(Cl)sc1C(=O)Nc1cc(F)cc(F)c1 | 356 cells | -0.2% (inactive)
67 | Cc1cc(=O)[nH]c(SCC(=O)N2CCCCCC2)n1 | 340 cells | 0% (inactive)
68 | CCOc1ncccc1C(=O)Nc1ccc(-c2ccc3nnc(C)n3n2)cc1 | 265 cells | -0.2% (inactive)
69 | CCOCCCNc1nc2c(C)cccn2c(=O)c1/C=C1\SC(=S)N(C(C)CC)C1=O (stereo not drawn) | 390 cells | 69.7% (active)
70 | COc1cccc(C(=O)Nc2cnn(C(C)C)c2)c1 | 253 cells | -0.2% (inactive)
71 | CC(C)CC(=O)Nc1nnc(S(=O)(=O)N(C)Cc2ccco2)s1 | 342 cells | -0.2% (inactive)
72 | O=C(COC(=O)/C=C/c1cccc(Cl)c1)NCCc1ccc(Cl)cc1Cl | 315 cells | 0% (inactive)
73 | CCOC(=O)Cn1c(CN2CCN(C(c3ccccc3)c3ccccc3)CC2)nc2c1c(=O)n(C)c(=O)n2C | 284 cells | 0.3% (inactive)
74 | O=C(O)C1CCCN1C(=O)c1cncc(Br)c1 (stereo not drawn) | 262 cells | -0.2% (inactive)
75 | Cc1nnnn1/C(=C\c1ccccc1)C(=O)OCC(=O)N1CC2(C)CC1CC(C)(C)C2 (stereo not drawn) | 330 cells | 74.3% (active)
76 | CCN1CCCC1CNCc1cc(OC)c(OC)c(OC)c1 (stereo not drawn) | 313 cells | -0.1% (inactive)
77 | O=C(CC1CCCCC1)Nc1ccccc1-c1ccccc1 | 361 cells | -0.4% (inactive)
78 | CCCc1nnc2n1N=C(c1ccc(C)cc1)CS2 | 336 cells | -0.1% (inactive)
79 | CNC(=O)CSc1nnc(-c2cccs2)o1 | 345 cells | 0.3% (inactive)
80 | Cc1ccc(C)c2nc3sc(C(=O)N4CCCc5ccccc54)c(N)c3cc12 | 369 cells | 0.3% (inactive)
81 | COc1cc(/C=C(\NC(=O)c2ccccc2)C(=O)NCC(=O)O)c([N+](=O)[O-])cc1OC | 349 cells | -0.1% (inactive)
82 | COc1ccccc1P(=O)(c1ccccc1)c1ccc([N+](=O)[O-])cc1 (stereo not drawn) | 384 cells | 0.2% (inactive)
83 | COc1cc(OC)cc(C(=O)N2CCN(c3ccccc3F)CC2)c1 | 328 cells | -0.2% (inactive)
84 | O=c1oc2ccccc2c(NCc2ccc(Cl)cc2)c1[N+](=O)[O-] | 384 cells | -0.3% (inactive)
